In the supplement of paper PMC10849652 one finds log2 fold change data, which are given here for 36 targets.

The full data set covers some 7,900 targets. This sample favours those with a hit. About 0.6% of all pairs of compound and target were hits.

UniProt Q969X6, sequence (Q969X6 whole entry, looked up): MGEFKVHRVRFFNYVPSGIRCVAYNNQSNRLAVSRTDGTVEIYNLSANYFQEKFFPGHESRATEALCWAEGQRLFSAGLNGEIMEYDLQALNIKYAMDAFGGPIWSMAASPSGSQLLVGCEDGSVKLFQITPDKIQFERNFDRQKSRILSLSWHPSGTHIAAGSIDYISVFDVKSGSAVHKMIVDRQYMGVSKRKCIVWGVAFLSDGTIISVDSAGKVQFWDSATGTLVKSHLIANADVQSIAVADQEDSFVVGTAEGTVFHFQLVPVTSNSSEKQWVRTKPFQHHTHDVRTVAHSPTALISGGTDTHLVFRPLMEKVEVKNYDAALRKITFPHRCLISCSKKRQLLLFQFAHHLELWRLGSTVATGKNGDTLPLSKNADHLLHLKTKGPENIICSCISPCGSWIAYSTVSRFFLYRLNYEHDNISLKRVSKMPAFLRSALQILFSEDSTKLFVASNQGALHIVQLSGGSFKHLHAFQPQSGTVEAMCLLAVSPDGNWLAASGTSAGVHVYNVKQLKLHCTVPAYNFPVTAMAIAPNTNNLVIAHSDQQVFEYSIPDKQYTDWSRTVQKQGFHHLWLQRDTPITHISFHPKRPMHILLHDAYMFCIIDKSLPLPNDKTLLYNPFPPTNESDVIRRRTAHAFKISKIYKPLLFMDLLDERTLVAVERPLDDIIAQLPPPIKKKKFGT
UniProt Q969T4, sequence (Q969T4 whole entry, looked up): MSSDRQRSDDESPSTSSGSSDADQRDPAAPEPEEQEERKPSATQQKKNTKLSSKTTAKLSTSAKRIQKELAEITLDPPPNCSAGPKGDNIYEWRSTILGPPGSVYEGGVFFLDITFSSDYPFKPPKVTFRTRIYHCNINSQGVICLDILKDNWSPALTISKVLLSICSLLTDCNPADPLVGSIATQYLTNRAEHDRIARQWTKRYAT
UniProt Q9NYU2, sequence (Q9NYU2 whole entry, looked up): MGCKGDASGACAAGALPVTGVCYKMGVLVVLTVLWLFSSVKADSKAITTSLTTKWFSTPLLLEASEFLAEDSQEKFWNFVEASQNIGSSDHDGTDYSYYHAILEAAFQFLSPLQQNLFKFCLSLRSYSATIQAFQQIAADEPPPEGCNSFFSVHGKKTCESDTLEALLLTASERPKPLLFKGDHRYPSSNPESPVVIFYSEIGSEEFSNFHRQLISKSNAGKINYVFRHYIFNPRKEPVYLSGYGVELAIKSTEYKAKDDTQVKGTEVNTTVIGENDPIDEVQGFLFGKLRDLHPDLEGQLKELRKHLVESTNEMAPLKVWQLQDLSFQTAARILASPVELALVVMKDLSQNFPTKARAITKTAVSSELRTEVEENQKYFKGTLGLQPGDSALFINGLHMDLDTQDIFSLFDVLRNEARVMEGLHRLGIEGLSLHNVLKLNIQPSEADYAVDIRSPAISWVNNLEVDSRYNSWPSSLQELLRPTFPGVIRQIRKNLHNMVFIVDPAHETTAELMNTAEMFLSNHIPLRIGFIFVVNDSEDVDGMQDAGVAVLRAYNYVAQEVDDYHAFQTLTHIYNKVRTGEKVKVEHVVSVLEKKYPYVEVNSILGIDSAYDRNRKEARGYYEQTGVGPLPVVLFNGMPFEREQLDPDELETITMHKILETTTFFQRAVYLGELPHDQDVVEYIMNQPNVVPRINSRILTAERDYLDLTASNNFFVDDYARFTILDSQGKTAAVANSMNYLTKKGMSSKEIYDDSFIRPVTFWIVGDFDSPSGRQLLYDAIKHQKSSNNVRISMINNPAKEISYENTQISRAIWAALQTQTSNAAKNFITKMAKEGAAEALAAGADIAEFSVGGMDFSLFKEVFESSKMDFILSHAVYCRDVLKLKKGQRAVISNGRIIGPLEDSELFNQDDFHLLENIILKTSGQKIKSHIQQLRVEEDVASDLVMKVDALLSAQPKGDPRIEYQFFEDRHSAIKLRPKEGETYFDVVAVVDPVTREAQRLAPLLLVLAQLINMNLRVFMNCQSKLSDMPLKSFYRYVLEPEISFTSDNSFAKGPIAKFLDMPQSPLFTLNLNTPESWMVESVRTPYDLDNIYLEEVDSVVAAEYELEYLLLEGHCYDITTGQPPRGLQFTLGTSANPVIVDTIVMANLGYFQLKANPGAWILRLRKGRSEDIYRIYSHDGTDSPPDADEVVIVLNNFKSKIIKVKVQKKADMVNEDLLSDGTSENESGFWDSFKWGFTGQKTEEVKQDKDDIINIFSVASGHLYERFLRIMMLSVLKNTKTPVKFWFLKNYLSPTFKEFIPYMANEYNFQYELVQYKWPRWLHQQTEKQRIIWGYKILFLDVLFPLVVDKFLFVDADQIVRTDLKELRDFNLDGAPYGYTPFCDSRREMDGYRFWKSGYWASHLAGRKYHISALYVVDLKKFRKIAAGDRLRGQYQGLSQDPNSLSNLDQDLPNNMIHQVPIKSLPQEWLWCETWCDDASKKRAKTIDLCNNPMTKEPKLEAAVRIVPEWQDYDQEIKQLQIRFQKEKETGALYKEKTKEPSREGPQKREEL
UniProt Q9UL33, sequence (Q9UL33 whole entry, looked up): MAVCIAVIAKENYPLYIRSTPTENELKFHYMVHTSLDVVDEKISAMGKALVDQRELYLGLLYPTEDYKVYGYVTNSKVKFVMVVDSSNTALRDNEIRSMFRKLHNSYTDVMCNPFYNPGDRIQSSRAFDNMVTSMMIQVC
UniProt O60763, sequence (O60763 whole entry, looked up): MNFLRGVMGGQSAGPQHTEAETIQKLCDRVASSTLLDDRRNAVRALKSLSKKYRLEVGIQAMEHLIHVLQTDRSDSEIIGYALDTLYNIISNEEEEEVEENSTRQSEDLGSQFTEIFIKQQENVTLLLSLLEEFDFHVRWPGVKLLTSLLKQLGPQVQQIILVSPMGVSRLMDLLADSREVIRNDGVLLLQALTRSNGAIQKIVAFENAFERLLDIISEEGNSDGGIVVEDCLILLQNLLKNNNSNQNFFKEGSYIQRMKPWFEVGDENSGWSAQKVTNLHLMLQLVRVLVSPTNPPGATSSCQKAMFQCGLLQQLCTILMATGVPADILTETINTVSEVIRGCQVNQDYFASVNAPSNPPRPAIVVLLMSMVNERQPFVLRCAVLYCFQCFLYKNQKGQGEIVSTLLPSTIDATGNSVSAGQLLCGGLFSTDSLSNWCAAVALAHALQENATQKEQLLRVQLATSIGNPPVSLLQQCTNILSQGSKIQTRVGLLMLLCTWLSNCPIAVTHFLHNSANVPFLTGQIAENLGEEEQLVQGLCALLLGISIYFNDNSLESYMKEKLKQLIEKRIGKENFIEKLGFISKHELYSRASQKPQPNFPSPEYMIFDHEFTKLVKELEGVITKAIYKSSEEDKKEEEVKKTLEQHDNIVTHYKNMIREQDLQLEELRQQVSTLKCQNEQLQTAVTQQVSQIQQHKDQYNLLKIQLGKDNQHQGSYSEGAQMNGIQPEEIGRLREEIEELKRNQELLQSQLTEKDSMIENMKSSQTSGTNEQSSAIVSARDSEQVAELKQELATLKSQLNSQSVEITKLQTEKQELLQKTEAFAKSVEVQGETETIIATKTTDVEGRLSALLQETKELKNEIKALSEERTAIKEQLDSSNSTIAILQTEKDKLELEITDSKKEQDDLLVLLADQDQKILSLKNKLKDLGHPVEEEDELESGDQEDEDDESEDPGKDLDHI
UniProt Q9Y385, sequence (Q9Y385 whole entry, looked up): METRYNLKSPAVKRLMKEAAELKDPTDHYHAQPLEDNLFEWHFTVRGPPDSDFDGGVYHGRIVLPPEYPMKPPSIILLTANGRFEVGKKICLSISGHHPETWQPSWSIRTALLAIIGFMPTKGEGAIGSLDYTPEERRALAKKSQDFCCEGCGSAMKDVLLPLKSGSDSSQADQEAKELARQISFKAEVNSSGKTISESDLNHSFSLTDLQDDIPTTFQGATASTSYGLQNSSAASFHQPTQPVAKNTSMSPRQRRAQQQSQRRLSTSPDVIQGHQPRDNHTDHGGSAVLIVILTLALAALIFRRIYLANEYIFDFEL
UniProt Q96FX7, sequence (Q96FX7 whole entry, looked up): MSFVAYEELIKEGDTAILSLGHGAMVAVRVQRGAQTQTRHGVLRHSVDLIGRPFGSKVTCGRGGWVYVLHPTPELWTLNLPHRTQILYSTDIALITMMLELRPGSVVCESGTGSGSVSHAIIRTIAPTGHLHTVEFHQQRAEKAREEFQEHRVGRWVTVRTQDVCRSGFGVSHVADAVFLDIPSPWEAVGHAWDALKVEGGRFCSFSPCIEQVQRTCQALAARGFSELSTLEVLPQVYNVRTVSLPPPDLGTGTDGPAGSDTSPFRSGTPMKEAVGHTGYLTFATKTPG
UniProt Q9BVJ6, sequence (Q9BVJ6 whole entry, looked up): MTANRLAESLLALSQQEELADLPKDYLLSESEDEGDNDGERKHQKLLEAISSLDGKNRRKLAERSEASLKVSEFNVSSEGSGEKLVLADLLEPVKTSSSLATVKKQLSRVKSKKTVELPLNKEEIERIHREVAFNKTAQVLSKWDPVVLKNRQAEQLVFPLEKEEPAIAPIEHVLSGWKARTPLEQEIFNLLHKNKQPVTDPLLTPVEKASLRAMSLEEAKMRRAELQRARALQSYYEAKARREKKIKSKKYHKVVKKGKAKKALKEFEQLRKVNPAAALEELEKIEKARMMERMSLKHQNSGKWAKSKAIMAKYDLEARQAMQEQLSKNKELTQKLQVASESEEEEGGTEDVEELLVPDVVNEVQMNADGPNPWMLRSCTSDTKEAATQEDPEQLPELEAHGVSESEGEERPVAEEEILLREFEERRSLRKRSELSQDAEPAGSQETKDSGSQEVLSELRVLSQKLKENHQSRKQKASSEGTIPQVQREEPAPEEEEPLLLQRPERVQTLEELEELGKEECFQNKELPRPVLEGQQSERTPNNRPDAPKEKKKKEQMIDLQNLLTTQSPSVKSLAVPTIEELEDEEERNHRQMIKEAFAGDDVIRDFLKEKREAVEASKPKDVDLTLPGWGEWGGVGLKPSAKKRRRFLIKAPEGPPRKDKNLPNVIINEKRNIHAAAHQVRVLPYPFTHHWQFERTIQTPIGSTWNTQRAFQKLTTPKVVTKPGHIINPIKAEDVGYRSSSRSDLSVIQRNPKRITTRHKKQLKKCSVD
UniProt Q9UDW1, sequence (Q9UDW1 whole entry, looked up): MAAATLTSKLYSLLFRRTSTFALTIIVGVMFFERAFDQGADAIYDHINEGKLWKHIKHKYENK

Compound in one assay: NCC(=O)Nc1ccc(-n2nc(C(F)(F)F)cc2-c2ccc3c(ccc4ccccc43)c2)cc1
The experiment in a line: log2 fold change, soluble protein after heating vs DMSO (PISA); higher = thermal stabilisation; K562 cells, 10 uM, 30 min; active = over 0.2 and 3.5 SD of the protein, either way, in both replicates (recomputed). The method in brief:
(§1)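 K562 cells at 2×10^6 cells/mL were exposed to 10 μM compound for 30 min, then aliquots were heated for 3 min across 48°C-58°C, pooled, and extracted in PBS containing 0.5% NP-40 at 4°C. The supernatant after 21,000xg for 90 min was taken as soluble protein and measured by TMTpro 16plex LC-MS/MS with channel sums equalised. Thermal stability is reported relative to control samples, with values from duplicates. Fold changes are given on a log2 scale.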
Consider VTA1 (UniProt Q9NP79), for which the log2 fold change was -0.045 (inactive).
Same read-out and setting: under UBE4B isoform 4 (UniProt O95155) stands -0.056 (inactive); under USO1 isoform 2 (UniProt O60763), -0.024 (inactive); under VPS16 (UniProt Q9H269), 0.007 (inactive).
On the same count and under the same terms, under WAPL isoform 3 (UniProt Q7Z5K2) stands -0.066 (inactive); under VTI1A (UniProt Q96AJ9), -0.014 (inactive); under VPS8 (UniProt Q8N3P4), -0.088 (inactive).
As for UFL1 (UniProt O94874), the log2 fold change was -0.066 (inactive).
On the same count and under the same terms, under UTP4 (UniProt Q969X6) stands 0.05 (inactive); under UTP14A (UniProt Q9BVJ6), 0.076 (inactive); under UGGT1 (UniProt Q9NYU2), 0.017 (inactive).
In the case of VPS18 (UniProt Q9P253), the log2 fold change is 0.079 (inactive).
The same measure, in the same setting: under UBA6 stands -0.047 (inactive); under TMEM161A (UniProt Q9NX61), -0.101 (inactive); under TNFRSF10A (UniProt O00220), 0.029 (inactive).
The same measure, in the same setting: under TRMT61A (UniProt Q96FX7) stands 0.101 (inactive); under TRAPPC8 (UniProt Q9Y2L5), -0.028 (inactive).
Regarding UBE2S (UniProt Q16763), the log2 fold change was -0.086 (inactive).
As for UBE2E3 (UniProt Q969T4), the log2 fold change is -0.106 (inactive).
Still for that read-out and setting: under UCHL5 (UniProt Q9Y5K5) stands -0.045 (inactive).
The same measure, in the same setting: under VTI1B (UniProt Q9UEU0) stands -0.054 (inactive); under TNPO1 (UniProt Q92973), -0.06 (inactive); under UQCR10 (UniProt Q9UDW1), 0.02 (inactive).
Still for that read-out and setting: under TMEM87B (UniProt Q96K49) stands -0.1 (inactive); under USP34 (UniProt Q70CQ2), -0.02 (inactive); under USP14 (UniProt P54578), -0.057 (inactive).
Consider VPS51 (UniProt Q9UID3), for which the log2 fold change is -0.048 (inactive).
The same measure, in the same setting: under UBE2J1 (UniProt Q9Y385) stands 0.017 (inactive).
Still for that read-out and setting: under UBE3D (UniProt Q7Z6J8) stands 0.027 (inactive); under TRAM1 (UniProt Q15629), -0.196 (inactive).
On the same count and under the same terms, under TOP2A isoform 4 (UniProt P11388) stands 0.19 (inactive); under XPNPEP3 (UniProt Q9NQH7), 0 (inactive).
As for TRAPPC2L (UniProt Q9UL33), the log2 fold change was 0.054 (inactive).
On the same count and under the same terms, under XPO5 (UniProt Q9HAV4) stands -0.074 (inactive); under WDHD1 (UniProt O75717), -0.106 (inactive).
Still for that read-out and setting: under VDAC1 (UniProt P21796) stands 0.019 (inactive).

Compound in a further assay: Nc1ccccc1NC(=O)c1ccc(CNC(=O)OCc2cccnc2)cc1 [entinostat]
The description is as above. An outline of the steps:
as §1
As to VTA1 (UniProt Q9NP79), the log2 fold change was 0.036 (inactive).
For the target UBE4B isoform 4 (UniProt O95155), the log2 fold change was 0.019 (inactive).
On the same count and under the same terms, under USO1 isoform 2 (UniProt O60763) stands 0.032 (inactive).
Same read-out and setting: under VPS16 (UniProt Q9H269) stands 0.084 (inactive).
Turning to WAPL isoform 3 (UniProt Q7Z5K2), the log2 fold change was 0.01 (inactive).
On to VTI1A (UniProt Q96AJ9), for which the log2 fold change is -0.009 (inactive).
On the same count and under the same terms, under VPS8 (UniProt Q8N3P4) stands 0.077 (inactive); under UFL1 (UniProt O94874), 0.059 (inactive).
On the same count and under the same terms, under UTP4 (UniProt Q969X6) stands -0.037 (inactive); under UTP14A (UniProt Q9BVJ6), 0.012 (inactive).
Same read-out and setting: under UGGT1 (UniProt Q9NYU2) stands -0.001 (inactive).
Turning to VPS18 (UniProt Q9P253), the log2 fold change was 0.08 (inactive).
Same read-out and setting: under UBA6 stands 0.05 (inactive); under TMEM161A (UniProt Q9NX61), 0.049 (inactive).
For TNFRSF10A (UniProt O00220), the log2 fold change is -0.202 (inactive).
For the target TRMT61A (UniProt Q96FX7), the log2 fold change was -0.029 (inactive).
Still for that read-out and setting: under TRAPPC8 (UniProt Q9Y2L5) stands 0.042 (inactive).
Same read-out and setting: under UBE2S (UniProt Q16763) stands -0.026 (inactive).
As to UBE2E3 (UniProt Q969T4), the log2 fold change was 0.051 (inactive).
Same read-out and setting: under UCHL5 (UniProt Q9Y5K5) stands 0.048 (inactive); under VTI1B (UniProt Q9UEU0), -0.031 (inactive).
Still for that read-out and setting: under TNPO1 (UniProt Q92973) stands 0.044 (inactive); under UQCR10 (UniProt Q9UDW1), -0.003 (inactive).
Still for that read-out and setting: under TMEM87B (UniProt Q96K49) stands 0.135 (inactive).
Regarding USP34 (UniProt Q70CQ2), the log2 fold change was 0.024 (inactive).
On to USP14 (UniProt P54578), for which the log2 fold change is 0.025 (inactive).
Take VPS51 (UniProt Q9UID3): the log2 fold change was 0.07 (inactive).
Still for that read-out and setting: under UBE2J1 (UniProt Q9Y385) stands -0.077 (inactive).
In the case of UBE3D (UniProt Q7Z6J8), the log2 fold change is 0.074 (inactive).
Still for that read-out and setting: under TRAM1 (UniProt Q15629) stands -0.075 (inactive); under TOP2A isoform 4 (UniProt P11388), -0.042 (inactive); under XPNPEP3 (UniProt Q9NQH7), -0.024 (inactive).
Still for that read-out and setting: under TRAPPC2L (UniProt Q9UL33) stands 0.008 (inactive); under XPO5 (UniProt Q9HAV4), 0.046 (inactive).
Turning to WDHD1 (UniProt O75717), the log2 fold change was 0.09 (inactive).
On the same count and under the same terms, under VDAC1 (UniProt P21796) stands -0.002 (inactive).
